PubChem BioAssay (NCATS)
Records with an inconclusive call do not appear. Active and inactive are the calls of the source. Unless noted, calls come from the whole dose curve; as a rule, active = well fitted curve in either direction with a large enough effect (not every such curve was filed as active); inconclusive = small, poorly fitted or top-dose-only effect, or another doubt; inactive = flat fitted curve, though single readings scatter.

Legend:
[1] = target: Lysosomal acid glucosylceramidase (Homo sapiens) (UniProt P04062); assay: Glucocerebrosidase-p2 (AID 348; in the data active = potency below about 10 µM; note: potency is the fitted concentration of half-maximal effect); details: purified GBA, blue fluorogenic substrate, 40 min
How it was run: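 Compounds titrated from 0.6 nM upwards against 0.2 nM enzyme in pH 5.9 citric acid/KH2PO4, taurocholate, tween-20; blue fluorogenic substrate 80 uM, 40 min room temperature, stopped and read Ex 365/Em 440 for AC50.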

[2] = AP1 Signaling Pathway (AID 357); details: ME-180 AP-1-bla reporter, EGF-induced, beta-lactamase ratio, 5 h; at 7.69 µM (top of the series) unless noted;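 note: ME-180 reporter cells stimulated with EGF at its EC50 level; % is set by controls: 0 for no effect and ±100 for the full control effect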
How it was run: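 Read-out was the 460nm/530nm emission ratio (excitation 405nm) after CCF4 loading for 2.5 hours at room temperature. Cells carried an AP-1-driven beta-lactamase reporter, were stimulated with EC50 EGF plus compound for 5 hours, and AC50 values came from titrations.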

[3] = target: Cytochrome P450 1A2 (Homo sapiens) (UniProt P05177); assay: p450-cyp1a2 (AID 410; calls by dose curve;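 note: -100% = full effect of reference inhibitor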); details: recombinant CYP1A2, luciferin-ME demethylation, luminescence; series mostly up to 11.4 µM
How it was run: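 20nM CYP1A2 with 100uM Luciferin-ME (at Km) in 100mM KPO4; compound preincubated 10 min, NADPH regeneration added, 60 min at room temperature. Luciferin quantified by luminescence after detection reagent; normalized to 57 uM furafylline.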

[4] = NFAT Signaling Pathway (AID 444); details: Jurkat NFAT-bla M1, carbachol, beta-lactamase ratio, 5 h; at 7.69 µM (top of the series) unless noted;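 note: carbachol stimulus at about its EC50 of 1 µM final; % is set by controls: 0 for no effect and ±100 for the full control effect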
How it was run: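 Read-out: CCF4 FRET ratio (460 nm/530 nm) after 1 h RT dye loading, used for %activity and AC50 from titration series. Cells: Jurkat NFAT-β-lactamase/M1 line, treated with compound plus 1 uM carbachol for 5 h, 37 °C.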

[5] = Stat Signaling Pathway (AID 446); details: ME-180 SIE beta-lactamase reporter, IL-6 stimulated, 5 h; at 7.69 µM (top of the series) unless noted;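 note: ME-180 cervical cancer cells given 40 pM IL-6 alongside compound; SIE-controlled beta-lactamase reporter measured as 460/530 nm FRET emission ratio; % is set by controls: 0 for no effect and ±100 for the full control effect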
How it was run: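 ME-180 SIE-bla cells; overnight plating; cpd + IL-6 40 pM, 5 h, 37 C; LiveBLAzer 2.5 h RT; 460/530 nm emission ratio. Normalized to 300 pM IL-6 and 125 nM JAK inhibitor controls.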

[6] = target: Glucocorticoid receptor (Homo sapiens) (UniProt P04150); assay: GR-GFP Redistribution (AID 450;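 active = compounds whose dose series gives a full or clear partial fitted curve of increased nuclear translocation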; note: potency is the fitted concentration of half-maximal effect); details: U2OS GR-GFP nuclear translocation, laser cytometry, 2 h
[7] = target: Glucocorticoid receptor (Homo sapiens) (UniProt P04150); assay: GR-EFC Redistribution (AID 451; calls by dose curve; note: potency is the fitted concentration of half-maximal effect); details: CHO-K1 GR-EFC translocation, beta-gal luminescence, 2 h
How it was run: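 Translocation of GR-ED fusion to nuclear EA restores b-gal, read by luminescence after 1 h room-temperature detection. Engineered CHO-K1 biosensor cells, 1,000/well, exposed 2 h at 37 C to titrations up to 46 uM final.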

[8] = target: Mitogen-activated protein kinase 10 (Mus musculus) (UniProt Q61831); assay: JNK3 AlphaScreen Assay (AID 530); details: JNK3 lysate, c-Jun phosphorylation; series mostly up to 11.4 µM;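 note: kinase came from lysate of stimulated human HepG2 cells; signal reports phosphorylation of biotinylated GST-cJun 1-79 at Ser73 with 10 µM ATP; % is set by controls: 0 for no effect and ±100 for the full control effect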
How it was run: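 Compound titrations were preincubated 15 minutes at room temperature with substrate, antibody and pre-activated JNK3-containing HepG2 lysate. Reactions were started with 10 uM ATP and stopped with EDTA-containing bead buffer for AlphaScreen detection.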

[9] = target: 3',5'-cyclic-AMP phosphodiesterase 4B (Homo sapiens) (UniProt Q07343); assay: qHTS Assay for Inhibitors of PDE-IV (AID 607; active = well fitted activation curve with a large enough effect in the main read-out, with a control signal flat, not every such curve was filed as active; note: % of control where 0% means no effect); details: HEK293 ACTOne CNG channel cells, membrane potential fluorescence; series mostly up to 22.9 µM
How it was run: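 ACTOne HEK293 cells carry a modified cAMP-gated CNG channel and express endogenous PDE4; plated 1000 cells/well, compounds up to 22.9 uM final. Membrane-potential dye fluorescence (ex 535/em 590) was read; parental cells received 10 uM forskolin + 100 uM RO 20-1724.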

Chain of Cytochrome P450 1A2 (Homo sapiens) (P05177 whole entry, looked up): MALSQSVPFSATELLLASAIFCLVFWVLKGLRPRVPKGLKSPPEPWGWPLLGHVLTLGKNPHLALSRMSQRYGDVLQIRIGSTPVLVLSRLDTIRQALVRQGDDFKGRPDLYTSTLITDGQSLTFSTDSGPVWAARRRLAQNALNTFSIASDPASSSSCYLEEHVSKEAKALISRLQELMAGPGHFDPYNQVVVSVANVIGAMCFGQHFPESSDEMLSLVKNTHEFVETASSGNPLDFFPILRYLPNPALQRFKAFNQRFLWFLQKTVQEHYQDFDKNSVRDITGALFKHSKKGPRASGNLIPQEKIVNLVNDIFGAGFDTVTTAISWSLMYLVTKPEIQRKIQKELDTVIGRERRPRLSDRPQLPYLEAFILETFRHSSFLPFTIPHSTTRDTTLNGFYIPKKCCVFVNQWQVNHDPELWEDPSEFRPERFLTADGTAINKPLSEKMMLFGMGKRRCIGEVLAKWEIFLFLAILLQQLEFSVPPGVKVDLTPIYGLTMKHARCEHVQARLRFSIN
Chain of Glucocorticoid receptor (Homo sapiens) (P04150 whole entry, looked up, the tested form may be a part): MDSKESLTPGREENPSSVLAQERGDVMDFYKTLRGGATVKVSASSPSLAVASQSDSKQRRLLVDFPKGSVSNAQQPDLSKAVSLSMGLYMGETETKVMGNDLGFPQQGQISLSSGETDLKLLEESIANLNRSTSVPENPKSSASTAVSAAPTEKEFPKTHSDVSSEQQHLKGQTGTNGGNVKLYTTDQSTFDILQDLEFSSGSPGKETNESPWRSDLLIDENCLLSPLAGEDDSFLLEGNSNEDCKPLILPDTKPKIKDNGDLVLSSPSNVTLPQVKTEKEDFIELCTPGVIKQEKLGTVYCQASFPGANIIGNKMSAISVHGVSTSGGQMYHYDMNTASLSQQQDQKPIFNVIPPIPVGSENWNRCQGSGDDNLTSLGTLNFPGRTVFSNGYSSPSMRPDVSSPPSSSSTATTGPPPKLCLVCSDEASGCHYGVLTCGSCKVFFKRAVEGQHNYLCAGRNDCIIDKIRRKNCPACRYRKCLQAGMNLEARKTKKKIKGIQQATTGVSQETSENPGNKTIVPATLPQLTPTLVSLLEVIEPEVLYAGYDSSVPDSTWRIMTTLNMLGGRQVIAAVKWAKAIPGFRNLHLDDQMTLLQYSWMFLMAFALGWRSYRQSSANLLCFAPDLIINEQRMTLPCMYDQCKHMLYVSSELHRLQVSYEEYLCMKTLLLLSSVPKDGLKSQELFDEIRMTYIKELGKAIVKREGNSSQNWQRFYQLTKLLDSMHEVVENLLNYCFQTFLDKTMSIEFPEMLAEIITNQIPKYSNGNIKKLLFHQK
Chain of Lysosomal acid glucosylceramidase (Homo sapiens) (P04062 whole entry, looked up): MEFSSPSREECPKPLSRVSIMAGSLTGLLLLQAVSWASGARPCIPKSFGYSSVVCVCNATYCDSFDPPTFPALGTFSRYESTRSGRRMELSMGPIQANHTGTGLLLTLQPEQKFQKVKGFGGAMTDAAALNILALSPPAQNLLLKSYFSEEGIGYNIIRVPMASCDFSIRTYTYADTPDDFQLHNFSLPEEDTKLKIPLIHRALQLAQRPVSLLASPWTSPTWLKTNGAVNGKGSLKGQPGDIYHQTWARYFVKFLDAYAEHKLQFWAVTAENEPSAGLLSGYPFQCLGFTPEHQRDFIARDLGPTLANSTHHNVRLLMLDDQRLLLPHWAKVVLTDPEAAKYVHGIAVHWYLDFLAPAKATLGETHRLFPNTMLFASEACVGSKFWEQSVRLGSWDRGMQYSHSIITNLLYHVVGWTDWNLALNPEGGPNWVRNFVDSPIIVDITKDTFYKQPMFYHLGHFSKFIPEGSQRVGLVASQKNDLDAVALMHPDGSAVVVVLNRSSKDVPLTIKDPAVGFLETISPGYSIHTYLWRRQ
Chain of 3',5'-cyclic-AMP phosphodiesterase 4B (Homo sapiens) (Q07343 whole entry, looked up): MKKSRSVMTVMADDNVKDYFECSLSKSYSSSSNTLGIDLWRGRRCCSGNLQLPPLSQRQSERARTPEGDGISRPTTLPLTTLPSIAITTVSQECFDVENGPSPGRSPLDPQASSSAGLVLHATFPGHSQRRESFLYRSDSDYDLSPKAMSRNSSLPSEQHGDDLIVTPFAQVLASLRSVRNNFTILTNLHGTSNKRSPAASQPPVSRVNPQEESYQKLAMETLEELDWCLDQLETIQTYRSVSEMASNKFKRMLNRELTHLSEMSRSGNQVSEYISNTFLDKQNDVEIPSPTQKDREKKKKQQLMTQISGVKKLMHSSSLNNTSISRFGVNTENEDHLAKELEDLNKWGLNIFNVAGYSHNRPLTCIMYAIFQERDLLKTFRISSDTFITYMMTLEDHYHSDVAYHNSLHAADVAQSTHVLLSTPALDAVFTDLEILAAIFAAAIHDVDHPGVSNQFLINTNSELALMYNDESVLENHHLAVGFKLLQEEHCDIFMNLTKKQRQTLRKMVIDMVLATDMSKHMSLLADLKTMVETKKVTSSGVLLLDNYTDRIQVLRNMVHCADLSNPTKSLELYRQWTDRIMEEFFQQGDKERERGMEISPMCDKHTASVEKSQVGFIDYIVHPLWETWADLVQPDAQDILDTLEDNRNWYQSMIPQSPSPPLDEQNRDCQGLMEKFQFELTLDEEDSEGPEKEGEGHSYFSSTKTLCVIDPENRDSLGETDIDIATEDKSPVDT

Nc1nc(N)c2[nH]cnc2n1 (tested in a mixture with another compound)
inactive: Potency [1] > 11.4 µM | activity change, negative = inhibition [2] 4.54% | activity change, negative = inhibition [3] -5.5% [at 2.29 µM] | activity change, negative = inhibition [4] 20.2% | activity, negative = inhibition [5] 4.45% | Potency [6] > 46 µM | Potency [7] > 9.22 µM | Potency [8] | Potency [9]

Cn1c(=O)c2c(ncn2CN2CCN(Cn3cnc4c3c(=O)n(C)c(=O)n4C)CC2)n(C)c1=O
inactive: Potency [1] > 11.4 µM | activity change, negative = inhibition [2] -1.04% | activity change, negative = inhibition [3] -18.2% [at 2.29 µM] | activity change, negative = inhibition [4] 7.2% | activity, negative = inhibition [5] 2.15% | Potency [6] > 46 µM | Potency [7] > 9.22 µM | Potency [8] | Potency [9]

Cc1ccnc(NS(=O)(=O)c2ccc(N=[N+]=[N-])cc2)n1
inactive: Potency [1] > 11.4 µM | activity change, negative = inhibition [2] -2.39% | Potency [3] | activity change, negative = inhibition [4] 4.09% | activity, negative = inhibition [5] 1.25% | Potency [6] > 46 µM | Potency [7] > 9.22 µM | Potency [8] | Potency [9]

Nc1nc(N)c2nn(-c3ccc(C(=O)O)cc3)nc2n1
inactive: Potency [1] > 11.4 µM | activity change, negative = inhibition [2] -3.5% | activity change, negative = inhibition [3] -13.4% [at 2.29 µM] | activity change, negative = inhibition [4] 6.6% | activity, negative = inhibition [5] -0.747% | Potency [6] > 46 µM | Potency [7] > 9.22 µM | Potency [8] | Potency [9]

Oc1cc(CN2COc3ccccc32)c(O)cc1CNC1CCCCC1
inactive: Potency [1] > 11.4 µM | activity change, negative = inhibition [2] 6.94% | Potency [3] | activity change, negative = inhibition [4] -5.35% | activity, negative = inhibition [5] 0.916% | Potency [6] > 46 µM | Potency [7] > 9.22 µM | Potency [8] | Potency [9]

CC1CCC(C(=O)O)([C@H](Br)C(=O)O)CC1 (some centres undefined)
inactive: Potency [1] > 11.4 µM | activity change, negative = inhibition [2] -2.54% | Potency [3] | activity change, negative = inhibition [4] 13.7% | activity, negative = inhibition [5] 8% | Potency [6] > 46 µM | Potency [7] > 9.22 µM | Potency [8] | Potency [9]

c1c[nH]c(CN2CCN(Cc3ncc[nH]3)CC2)n1
inactive: Potency [1] > 11.4 µM | activity change, negative = inhibition [2] 4.41% | Potency [3] | activity change, negative = inhibition [4] -12.2% | activity, negative = inhibition [5] -5.33% | Potency [6] > 46 µM | Potency [7] > 9.22 µM | Potency [8] | Potency [9]

Cc1cc(N2CCN(C)CC2)n2nc(-c3ccc(Cl)cc3)nc2n1
inactive: Potency [1] > 11.4 µM | activity change, negative = inhibition [2] -1.96% | Potency [3] | activity change, negative = inhibition [4] 13.2% | activity, negative = inhibition [5] 4.28% | Potency [6] > 46 µM | Potency [7] > 9.22 µM | Potency [8] | Potency [9]

COC(=O)[C@@H]1[C@@H]2C[C@H]3c4[nH]c5ccccc5c4CCN3C[C@@H]2CC[C@@H]1OS(=O)(=O)O
inactive: Potency [1] > 11.4 µM | activity change, negative = inhibition [2] 1.46% | activity change, negative = inhibition [3] -10.3% [at 2.29 µM] | activity change, negative = inhibition [4] 3.3% | activity, negative = inhibition [5] 12.7% | Potency [6] > 46 µM | Potency [7] > 9.22 µM | Potency [8] | Potency [9]

C1CCN(CC[C@@H]2CCCCN2)CC1
inactive: Potency [1] > 11.4 µM | activity change, negative = inhibition [2] 12.5% | Potency [3] | activity change, negative = inhibition [4] 8.93% | activity, negative = inhibition [5] -0.348% | Potency [6] > 46 µM | Potency [7] > 9.22 µM | Potency [8] | Potency [9]

O=C(O)COc1c(Cl)cc(Cl)c2cccnc12
inactive: Potency [1] > 11.4 µM | activity change, negative = inhibition [2] 6.1% | activity change, negative = inhibition [3] -1.3% [at 2.29 µM] | activity change, negative = inhibition [4] 1.63% | activity, negative = inhibition [5] -0.716% | Potency [6] > 46 µM | Potency [7] > 9.22 µM | Potency [8] | Potency [9]

CC(=NC1CCCCC1)c1ccccc1O
inactive: Potency [1] > 11.4 µM | activity change, negative = inhibition [2] 6.06% | Potency [3] | activity change, negative = inhibition [4] 16.7% | activity, negative = inhibition [5] 11% | Potency [6] > 46 µM | Potency [7] > 9.22 µM | Potency [8] | Potency [9]

O[C@H](COc1ccccc1)CN1CCCCC1
inactive: Potency [1] > 11.4 µM | activity change, negative = inhibition [2] -1.24% | Potency [3] | activity change, negative = inhibition [4] 2.42% | activity, negative = inhibition [5] 10.3% | Potency [6] > 46 µM | Potency [7] > 9.22 µM | Potency [8] | Potency [9]

Nc1nc(N)[n+]([O-])c(N)c1NCO
inactive: Potency [1] > 11.4 µM | activity change, negative = inhibition [2] 7.34% | Potency [3] | activity change, negative = inhibition [4] 9.37% | activity, negative = inhibition [5] 7% | Potency [6] > 46 µM | Potency [7] > 9.22 µM | Potency [8] | Potency [9]

NC(N)=Nc1ccc(-c2ccc(N=C(N)N)cc2)cc1
inactive: Potency [1] > 11.4 µM | activity change, negative = inhibition [2] 1.56% | Potency [3] | activity change, negative = inhibition [4] 4.39% | activity, negative = inhibition [5] 0.358% | Potency [6] > 46 µM | Potency [7] > 9.22 µM | Potency [8] | Potency [9]

O=C(O)CCCSc1ccccc1
inactive: Potency [1] > 11.4 µM | activity change, negative = inhibition [2] -2.81% | Potency [3] | activity change, negative = inhibition [4] -1.05% | activity, negative = inhibition [5] 4.11% | Potency [6] > 46 µM | Potency [7] > 9.22 µM | Potency [8] | Potency [9]
